# Measurements reported in the supplement of paper PMC3334620.
# Whole data set: some 33,000 sequences, median “E-score (-0.5 to 0.5)” near -0.0034, cut for the highest 2% near 0.25. This is one part of a sample in which the highest values are shown more often than they occur.
# Molecular target: T1, Yap3 (UniProt P38749)
# T1 sequence: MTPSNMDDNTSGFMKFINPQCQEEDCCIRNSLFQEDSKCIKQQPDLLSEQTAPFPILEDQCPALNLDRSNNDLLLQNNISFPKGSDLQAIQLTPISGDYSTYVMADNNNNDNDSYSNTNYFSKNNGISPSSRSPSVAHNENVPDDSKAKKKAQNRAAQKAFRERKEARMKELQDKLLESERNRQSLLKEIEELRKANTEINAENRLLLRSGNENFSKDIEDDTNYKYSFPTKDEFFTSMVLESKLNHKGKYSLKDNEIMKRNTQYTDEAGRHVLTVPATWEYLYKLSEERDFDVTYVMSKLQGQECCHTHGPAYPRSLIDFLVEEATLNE
# Test: PBM E-score (8-mer binding enrichment) (E-score (-0.5 to 0.5)); higher = stronger / more preferred TF binding
# Settings: protein concentration: 100 nM; construct: GST-full length
# Procedure, shortened: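 For each ungapped eight-base word taken together with its reverse complement, the Universal PBM Analysis Suite assigned an E-score. Binding data came from GST-tagged yeast transcription factors, applied at about 100-200 nM, on universal all-10-mer Agilent arrays made double-stranded by primer extension. Fluorescent anti-GST marked bound protein, and scans were normalised with masliner.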
row,Sequence,PBM E-score
1,GCGCCCAC,-0.0948
2,CAAATAAG,-0.0581
3,GCTTACGA,0.219
4,TGACATAA,0.3
5,AAGTTATA,0.175
6,GTATGAAA,0.29
7,ATACATAG,0.112
8,ATATAATG,0.2
9,ATATTTTA,0.273
10,ACCGCGAA,-0.00285
11,CGGTAAAA,0.114
12,ACATAATG,0.211
13,ATAAGTCC,0.0332
14,GACGGGGA,-0.164
15,CACCTGGG,-0.178
16,GCCAGGCA,-0.12
17,ACTCACCA,-0.0571
18,AGTTGTGA,0.108
19,GATTCACA,0.00517
20,AAGAACAG,0.0639
21,ATTCTTCA,0.0724
22,GGAAAACC,-0.11
23,CATAGTTA,0.0154
24,ATATCATA,0.271
25,CGGCAGGC,-0.189

row,Sequence,PBM E-score
1,AAATTGGT,0.244
2,CATGCGCA,0.0286
3,ATGCCGTC,-0.0725
4,AAACATAC,0.0457
5,ACCAATAC,0.0412
6,AATATAAC,0.247
7,ATTGTTAA,0.17
8,AAGTCTCA,-0.101
9,AGTAGAAG,0.0935
10,AGGTCGAT,0.167
11,CCATCGTA,0.0169
12,CTGATTAA,0.203
13,CCTTAGCC,-0.0133
14,GTATTCAC,0.113
15,CAATATGA,0.174
16,AGAAATTG,0.266
17,AAAATTAG,0.227
18,CTACCTAA,0.126
19,CTGTGACA,0.0329
20,AATAATAT,0.337
21,ACCAGACC,-0.206
22,AAGAAAAT,0.273
23,GAATATTC,0.194
24,CAGCCCCC,-0.384
25,TATAATGA,0.136

row,Sequence,PBM E-score
1,GGCATATA,0.268
2,TCCATTAA,0.0027
3,CCAAATAC,-0.144
4,CATAACCA,0.0668
5,GATAATCA,0.221
6,TAATAAGA,0.136
7,GTACAGGA,0.0424
8,ACAATTAT,0.248
9,ACAAAGTG,0.0611
10,ATATTATC,0.149
11,GATGAGAA,0.0962
12,GCGTTAGA,0.0241
13,AATGATAG,0.172
14,CGTAATAG,0.314
15,ATTATCTC,0.268
16,CGACAGGA,0.0296
17,GGACATAA,0.0711
18,AGCGTCGA,0.124
19,TCTATAAA,0.111
20,AGATGATA,0.08
21,AAACGGTA,0.301
22,ATTATCTG,0.119
23,AGCCAGGA,-0.0633
24,ACGAAAAT,0.257
25,ACAATAAA,0.106

row,Sequence,PBM E-score
1,CTTTGTAA,0.27
2,GCTCTGTA,-0.055
3,AAAAATTG,0.0568
4,ACATTCTG,-0.0885
5,TGTATTAA,0.126
6,ACTATATC,0.227
7,ACAGAGGT,-0.0174
8,AATATTCA,0.223
9,CATCCTTA,-0.00117
10,GTTGTTCA,-0.0828
11,AAATATAT,0.285
12,CTCCAACA,0.141
13,AAGTAATA,0.158
14,CAGAGAAG,-0.127
15,AACTAATT,0.149
16,ACGTCCTA,0.00661
17,GCCGATCA,0.00289
18,GCTTCCCC,-0.346
19,CCTATTAC,0.176
20,ATCCAAAG,0.165
21,CTATTACA,0.163
22,ACATAAGA,0.185
23,TAAACTAA,0.282
24,CATAAGAG,-0.071
25,TGAGTCAA,0.0132

row,Sequence,PBM E-score
1,AGATTCGC,-0.0247
2,CAAAGATA,0.0838
3,GCTAGGAC,-0.11
4,AACAACAA,0.259
5,CTGATCGA,-0.239
6,TCTATTCA,0.222
7,TGAACAAA,0.248
8,GTTAGTAA,0.217
9,CATGATAA,0.255
10,CTTTACTA,0.22
11,CAATTGGC,0.179
12,GTGTAGTA,0.0243
13,ATTTATAA,0.273
14,TGCGTGAA,0.107
15,ATCCATAA,0.258
16,CGGAGCTA,-0.142
17,GAGCCTTA,-0.0398
18,GATTGCGA,0.108
19,GATATATA,0.271
20,GCGATTTA,0.0749
21,AAGCGTTC,-0.0829
22,GAAAGCAC,0.112
23,ATTATATA,0.3
24,AAAGTACA,0.27
25,AGACTATC,0.0563

row,Sequence,PBM E-score
1,GATGAGTA,0.181
2,ATTATCGA,0.132
3,GGCGAAAA,0.256
4,AAATTAAT,0.229
5,AAAAAAAA,0.244
6,ACAAAAAT,0.298
7,CGGATGAG,-0.0331
8,AGTAATAG,0.207
9,GCCAGTCC,-0.343
10,CTACGTTA,0.0868
11,AGATAGCA,0.0137
12,AGCACGTG,0.127
13,AGAATTTA,0.276
14,CGCCACCA,-0.25
15,CTTATATC,0.218
16,AGCAACGC,-0.0123
17,AATTACGG,0.235
18,ACACTAAA,0.261
19,ATTAGGTC,0.286
20,TTATTAAA,0.34
21,ATCATCAT,0.139
22,AGGATTGA,0.129
23,ACAGCAGG,-0.126
24,AAATGTGC,0.197
25,GCTCACAA,0.0362

row,Sequence,PBM E-score
1,GAAGACCA,-0.105
2,AATCCCGG,-0.139
3,CAACATAA,0.297
4,AATACACT,0.259
5,TCATGGGA,0.00531
6,AATTACGA,0.33
7,ATTATGTG,0.291
8,GACAACAC,0.00619
9,GGATCCAC,-0.0381
10,AAGAGAGC,-0.218
11,TATAGATA,0.0759
12,GAACGGAA,0.0365
13,AATTTCCA,0.267
14,AAGCTAAC,0.0596
15,GACACCGA,-0.136
16,TAAAATAA,0.0792
17,CGCATATA,0.00761
18,GGCTACAC,-0.166
19,GGGCTCCA,-0.262
20,GAAGGCAC,-0.128
21,CGATCGGC,0.00629
22,CTTATCTC,0.0941
23,GCTGTGCA,-0.205
24,GGCCTTAC,-0.144
25,ATTGCAAG,0.0639

row,Sequence,PBM E-score
1,CCTTACTC,0.183
2,ACATGATC,0.115
3,AACGCGAA,0.298
4,AATGATTC,0.115
5,TGTAGAAA,0.0253
6,ATCAGTTA,0.272
7,ATCAGCTG,0.195
8,AGCTGAAA,-0.101
9,CTATAGTA,0.156
10,TATCAACA,0.123
11,ATCGTGGG,0.11
12,GATACTGA,0.0116
13,GTGCCGCA,-0.0486
14,GGATAAAA,0.194
15,TATATATA,0.304
16,CAATTAGC,0.085
17,GTTGTTAA,0.298
18,CGTAATCC,0.285
19,CCTTTGGA,-0.218
20,TAACCTTA,-0.0831
21,ATATAGAC,0.123
22,GTTGCTAA,0.251
23,TACTGAAA,0.273
24,GTTGCATA,-0.0298
25,AGTATAAT,0.293

row,Sequence,PBM E-score
1,AGTAAGTA,0.221
2,ATACTACC,0.0377
3,ACCAAATG,0.0905
4,AAAGTATA,0.235
5,CTATATTC,0.151
6,CAGTCTAC,-0.192
7,GCTAATGA,0.0606
8,GAATAAAA,0.178
9,TCTATTAA,0.188
10,GTGTGTTA,0.259
11,AAAATACG,0.234
12,TATATACA,0.226
13,AAAAATAG,0.225
14,CCCACGTC,-0.122
15,ACTAAATA,0.29
16,AACAACAT,0.191
17,ACCAGCAG,-0.186
18,AAGTATCA,0.052
19,GATTCAAA,0.0843
